Our source for the inhibition values is ChEMBL document CHEMBL1961873, “Compounds: GSK PKIS; Assays: Nanosyn kinase panel” (2012).

The target in experiment [1] is Tyrosine-protein kinase receptor UFO (Homo sapiens) (UniProt P30530). The conditions noted are these: at 1 µM.
Experiment [2] has as its target Tyrosine-protein kinase Blk (Homo sapiens) (UniProt P51451). The conditions noted are these: at 0.1 µM.
Experiment [3] shares this target. Particulars: at 1 µM.
Experiment [4] addresses T1, Cytoplasmic tyrosine-protein kinase BMX (Homo sapiens) (UniProt P51813).
T1 sequence (whole entry): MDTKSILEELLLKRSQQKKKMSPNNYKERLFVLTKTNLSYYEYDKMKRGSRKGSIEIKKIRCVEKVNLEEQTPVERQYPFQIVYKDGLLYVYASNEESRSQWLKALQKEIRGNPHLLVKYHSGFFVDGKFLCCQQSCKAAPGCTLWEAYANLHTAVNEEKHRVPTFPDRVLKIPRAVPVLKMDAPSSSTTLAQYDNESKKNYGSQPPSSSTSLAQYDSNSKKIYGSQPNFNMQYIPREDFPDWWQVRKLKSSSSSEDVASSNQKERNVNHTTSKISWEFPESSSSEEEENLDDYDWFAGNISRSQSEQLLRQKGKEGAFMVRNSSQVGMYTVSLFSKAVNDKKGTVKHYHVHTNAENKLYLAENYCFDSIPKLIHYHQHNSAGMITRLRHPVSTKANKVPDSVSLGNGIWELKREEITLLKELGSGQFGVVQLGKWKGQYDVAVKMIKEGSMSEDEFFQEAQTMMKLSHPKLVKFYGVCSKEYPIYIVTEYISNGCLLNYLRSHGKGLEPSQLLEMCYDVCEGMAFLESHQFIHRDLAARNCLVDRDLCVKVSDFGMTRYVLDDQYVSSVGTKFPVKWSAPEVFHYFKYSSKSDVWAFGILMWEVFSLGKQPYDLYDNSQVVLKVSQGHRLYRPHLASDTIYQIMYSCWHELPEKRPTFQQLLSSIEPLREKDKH
The conditions noted are these: at 0.1 µM.

Experiment [5] has as its target T1, Cytoplasmic tyrosine-protein kinase BMX (Homo sapiens). Particulars: at 1 µM.
Experiment [6] concerns the target Protein-tyrosine kinase 6 (Homo sapiens) (UniProt Q13882). The conditions noted are these: at 0.1 µM.
The target is the same in experiment [7]. The conditions noted are these: at 1 µM.
The target in experiment [8] is Tyrosine-protein kinase BTK (Homo sapiens) (UniProt Q06187). The conditions noted are these: at 0.1 µM.
For experiment [9] the target is unchanged. Particulars: at 1 µM.
The target of experiment [10] is Tyrosine-protein kinase CSK (Homo sapiens) (UniProt P41240). The conditions noted are these: at 0.1 µM.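 Also: value given is the averaged percent inhibition of CSK kinase activity, from the GSK PKIS kinase inhibitor set screening panel.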
Sequence of Tyrosine-protein kinase CSK (Homo sapiens) (P41240 2-450 limits assumed): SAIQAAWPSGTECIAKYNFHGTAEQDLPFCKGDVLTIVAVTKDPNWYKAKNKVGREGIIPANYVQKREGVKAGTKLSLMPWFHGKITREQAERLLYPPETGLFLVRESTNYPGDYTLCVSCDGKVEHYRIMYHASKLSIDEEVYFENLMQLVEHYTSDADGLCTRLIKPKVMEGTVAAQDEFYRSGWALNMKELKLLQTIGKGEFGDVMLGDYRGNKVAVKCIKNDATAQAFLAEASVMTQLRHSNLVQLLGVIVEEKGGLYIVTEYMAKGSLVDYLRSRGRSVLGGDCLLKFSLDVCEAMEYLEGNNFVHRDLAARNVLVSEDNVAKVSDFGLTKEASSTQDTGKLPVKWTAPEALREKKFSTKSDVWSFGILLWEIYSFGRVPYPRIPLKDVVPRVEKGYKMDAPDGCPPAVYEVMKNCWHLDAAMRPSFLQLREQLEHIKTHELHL

Sequence of Tyrosine-protein kinase Blk (Homo sapiens) (P51451 2-505 limits assumed): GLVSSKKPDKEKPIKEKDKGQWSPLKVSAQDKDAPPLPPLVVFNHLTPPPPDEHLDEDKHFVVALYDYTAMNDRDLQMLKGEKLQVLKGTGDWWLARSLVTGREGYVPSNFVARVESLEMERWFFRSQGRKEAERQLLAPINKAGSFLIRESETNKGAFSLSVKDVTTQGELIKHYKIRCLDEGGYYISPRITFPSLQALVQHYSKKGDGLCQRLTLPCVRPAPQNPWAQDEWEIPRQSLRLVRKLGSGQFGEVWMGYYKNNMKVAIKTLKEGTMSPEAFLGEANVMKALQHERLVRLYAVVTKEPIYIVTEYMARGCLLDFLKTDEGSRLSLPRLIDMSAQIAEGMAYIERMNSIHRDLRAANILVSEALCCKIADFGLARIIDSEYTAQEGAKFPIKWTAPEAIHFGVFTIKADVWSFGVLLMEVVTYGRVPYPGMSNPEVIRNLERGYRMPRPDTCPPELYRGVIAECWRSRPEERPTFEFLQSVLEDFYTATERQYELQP
Sequence of Tyrosine-protein kinase BTK (Homo sapiens) (Q06187 whole entry): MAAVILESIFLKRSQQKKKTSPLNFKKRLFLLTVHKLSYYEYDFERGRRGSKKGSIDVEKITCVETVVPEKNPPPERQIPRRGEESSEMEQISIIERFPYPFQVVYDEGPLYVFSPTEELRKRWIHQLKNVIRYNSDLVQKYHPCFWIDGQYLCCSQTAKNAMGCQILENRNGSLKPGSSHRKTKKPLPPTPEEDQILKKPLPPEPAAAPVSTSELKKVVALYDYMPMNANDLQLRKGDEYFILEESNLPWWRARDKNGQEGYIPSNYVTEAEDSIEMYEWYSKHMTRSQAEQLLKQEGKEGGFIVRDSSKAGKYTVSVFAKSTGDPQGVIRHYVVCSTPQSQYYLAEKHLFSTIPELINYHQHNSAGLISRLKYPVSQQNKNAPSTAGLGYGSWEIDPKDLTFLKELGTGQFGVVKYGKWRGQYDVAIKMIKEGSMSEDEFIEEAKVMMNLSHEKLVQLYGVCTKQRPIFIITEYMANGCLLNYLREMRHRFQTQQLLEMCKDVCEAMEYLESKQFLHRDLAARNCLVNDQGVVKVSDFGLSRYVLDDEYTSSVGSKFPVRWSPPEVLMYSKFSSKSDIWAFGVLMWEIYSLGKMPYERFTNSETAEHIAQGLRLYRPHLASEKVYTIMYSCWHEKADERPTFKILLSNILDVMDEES
Sequence of Tyrosine-protein kinase receptor UFO (Homo sapiens) (P30530 whole entry): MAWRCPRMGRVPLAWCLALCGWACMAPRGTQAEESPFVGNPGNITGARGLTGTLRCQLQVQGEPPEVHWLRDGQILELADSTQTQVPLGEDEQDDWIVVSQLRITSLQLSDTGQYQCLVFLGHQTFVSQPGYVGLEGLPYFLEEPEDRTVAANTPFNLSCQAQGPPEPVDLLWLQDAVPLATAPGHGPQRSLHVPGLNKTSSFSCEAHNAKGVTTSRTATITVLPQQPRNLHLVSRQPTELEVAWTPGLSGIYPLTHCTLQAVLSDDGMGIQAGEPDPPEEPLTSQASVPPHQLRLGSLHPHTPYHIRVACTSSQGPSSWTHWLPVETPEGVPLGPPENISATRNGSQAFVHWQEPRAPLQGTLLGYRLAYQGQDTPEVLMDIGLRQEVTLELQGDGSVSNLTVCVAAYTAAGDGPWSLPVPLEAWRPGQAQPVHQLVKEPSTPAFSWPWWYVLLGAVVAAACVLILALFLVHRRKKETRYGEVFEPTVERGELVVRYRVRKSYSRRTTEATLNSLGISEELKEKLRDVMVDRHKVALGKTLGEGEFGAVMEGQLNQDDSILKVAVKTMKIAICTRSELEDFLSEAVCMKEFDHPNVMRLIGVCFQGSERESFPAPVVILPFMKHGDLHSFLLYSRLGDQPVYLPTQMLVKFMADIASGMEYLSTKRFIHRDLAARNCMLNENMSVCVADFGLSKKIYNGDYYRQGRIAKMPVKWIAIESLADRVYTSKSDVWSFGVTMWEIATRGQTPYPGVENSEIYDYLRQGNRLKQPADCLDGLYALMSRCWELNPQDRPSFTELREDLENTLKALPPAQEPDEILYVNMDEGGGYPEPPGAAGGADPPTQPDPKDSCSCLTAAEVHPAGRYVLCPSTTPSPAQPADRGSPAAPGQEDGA
Sequence of Protein-tyrosine kinase 6 (Homo sapiens) (Q13882 whole entry, looked up): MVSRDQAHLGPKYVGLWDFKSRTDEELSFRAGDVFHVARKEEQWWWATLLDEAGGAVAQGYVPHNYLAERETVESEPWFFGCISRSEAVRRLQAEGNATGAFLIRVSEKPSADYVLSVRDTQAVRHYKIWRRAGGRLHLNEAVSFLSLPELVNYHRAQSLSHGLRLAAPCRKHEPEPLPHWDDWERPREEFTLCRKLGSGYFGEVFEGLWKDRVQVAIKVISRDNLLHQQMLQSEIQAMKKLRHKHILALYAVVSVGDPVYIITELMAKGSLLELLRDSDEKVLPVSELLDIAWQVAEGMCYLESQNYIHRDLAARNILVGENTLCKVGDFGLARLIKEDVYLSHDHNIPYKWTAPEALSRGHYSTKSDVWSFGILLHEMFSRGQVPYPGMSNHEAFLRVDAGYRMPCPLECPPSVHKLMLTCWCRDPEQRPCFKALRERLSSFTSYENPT

For `O=C(Nc1ccc(Oc2ccc3[nH]c(NC(=O)c4ccccc4)nc3c2)cc1)Nc1cc(C(F)(F)F)ccc1F`, the inhibition in experiment [1] was found to be 19.2%; in experiment [2] it was 2.56%; in experiment [3], 4.59%; in [4] it was 1.13%; in experiment [5], 2.54%; in experiment [6], 3.52%. Further, the inhibition in [7] is 8.39%; in experiment [8], 0.7%; in experiment [9], 3.03%; in experiment [10], 2.64%.

As to `COc1cccc(-n2cnc3c(N/N=C/c4ccncc4)ncnc32)c1`, the inhibition in [1] is -2.08%; in [2], -0.3%; in [3], 15.8%; in [4], -0.75%; in experiment [5], 16.1%; in experiment [6] it was 0.43%. Moreover, the inhibition in experiment [7] is 15.2%; in experiment [8], -2.61%; in experiment [9], -2.79%; in [10] it was 1.91%.

With `O=C1Nc2ccc(I)cc2C1=Cc1cc(Br)c(O)c(Br)c1`, the inhibition in [1] was -7.49%; in [2], 1.48%; in experiment [3], 3.74%; in experiment [4] it was 2.64%; in [5], 7.27%; in experiment [6] it was 3.26%. Besides, the inhibition is 6.68% in experiment [7], -1.22% in experiment [8], -0.86% in experiment [9] and -2.19% in [10].

Consider `C[C@@H](Oc1cc(-n2cnc3ccc(OC4CCN(C)CC4)cc32)sc1C(N)=O)c1ccccc1Cl`, for which the inhibition was -3.62% in experiment [1]; -0.86% in experiment [2]; -0.94% in experiment [3]; 4% in experiment [4]; 6.6% in [5]; 2.72% in experiment [6]. For the same molecule, the inhibition in experiment [7] is 3.15%; in [8], -4.65%; in [9] it was -3.35%; in experiment [10] it was 2.4%.

With `O=C(Nc1n[nH]c2nc(-c3ccco3)ccc12)C1CC1`, the inhibition is 5.23% in [1]; 0.69% in experiment [2]; 5.1% in experiment [3]; -0.85% in experiment [4]; 1.83% in experiment [5]; 2.56% in [6]. Also, the inhibition was 1.59% in experiment [7], 0.36% in experiment [8], 0.7% in experiment [9] and 0.84% in experiment [10].

Turning to `COc1cc(C)c(N(C)C(=O)CN(C)C)cc1Nc1nc(Nc2cccc(F)c2C(N)=O)c2cc[nH]c2n1`, the inhibition is 3.71% in [1]; -3.28% in experiment [2]; -1.84% in [3]; -1.82% in [4]; 2.46% in [5]; 0.54% in experiment [6]. For the same molecule, the inhibition was 1.53% in [7], -1.73% in experiment [8], -2.02% in [9] and 1.1% in [10].

Take `Fc1ccc(-c2ncn(C3CCNCC3)c2-c2ccnc(Oc3ccc4c(c3)OCO4)n2)cc1`: the inhibition is -5.79% in experiment [1]; 4.26% in experiment [2]; 5.32% in [3]; 5.5% in experiment [4]; 5.87% in [5]; 4.19% in [6]. In addition, the inhibition in experiment [7] is 5.5%; in experiment [8], -0.46%; in [9], 0.77%; in experiment [10], 3.85%.

As to `CCS(=O)(=O)c1ccc(OC)c(Nc2ncc(-c3ccccc3Cl)o2)c1`, the inhibition in [1] was 1.78%; in experiment [2] it was 2.51%; in [3], 15.7%; in experiment [4], -1.76%; in experiment [5] it was 3.11%; in experiment [6], -0.35%. For the same molecule, the inhibition in experiment [7] amounted to 5.66%; in experiment [8] it was 2.72%; in experiment [9], 2.31%; in experiment [10], 1.15%.

For the molecule `CN(c1ccc(NC(=O)Nc2c(Cl)cccc2Cl)cc1)c1ccnc(Nc2cccc(CS(C)(=O)=O)c2)n1`, the inhibition was determined as 28.6% in experiment [1]; 37.2% in [2]; 75% in [3]; 47.1% in [4]; 73.5% in experiment [5]; 10.8% in experiment [6]. Besides, the inhibition came out at 44% in experiment [7], 18.8% in experiment [8], 26.5% in [9] and 10.6% in experiment [10].

As to `NCc1ccc(-n2c(-c3nonc3N)nc3cnccc32)cc1`, the inhibition in [1] is -1.85%; in [2], 3.21%; in [3], 4.2%; in [4], 5.93%; in experiment [5], 4.77%; in experiment [6] it was 5.04%. In addition, the inhibition in [7] was 5.62%; in [8] it was -0.77%; in experiment [9], 0.66%; in [10] it was 3.09%.

With `Fc1ccc(-c2nc3n(c2-c2ccncc2)CCS3)cc1`, the inhibition was -3.95% in experiment [1]; -0.49% in experiment [3]; 2.02% in experiment [4]; 4.87% in experiment [5]; -1.54% in experiment [6]; 4.07% in experiment [7]. For the same molecule, the inhibition in experiment [8] was -2.44%; in experiment [9] it was -3.5%; in experiment [10], 7.37%.

For `COc1cc(Nc2ncc3c(C)nc(-c4cccc(Oc5ccccc5)c4)n3n2)cc(OC)c1OC`, the inhibition in experiment [1] came out at 4.22%; in experiment [2] it was 0.63%; in experiment [3], 4.56%; in experiment [4], 0.46%; in [5], 4.17%; in [6], 1.26%. Also, the inhibition in [7] stood at 1.89%; in experiment [8], 1.08%; in experiment [9], 1.57%; in [10], 4.01%.

Turning to `CCc1ccc(Oc2nccc(-c3c(-c4ccc(F)cc4)ncn3C3CCNCC3)n2)cc1`, the inhibition in experiment [1] is -3.44%; in [2] it was 2.31%; in experiment [3], 4.68%; in experiment [4], 5.07%; in experiment [5], 6.03%; in experiment [6], 2.72%. Besides, the inhibition in [7] is 2.5%; in experiment [8] it was -0.17%; in [9] it was 0.53%; in [10] it was -0.21%.

In the case of `CCN(CC)Cc1ccc(Nc2nccc(-c3cnn4ncccc34)n2)cc1`, the inhibition in experiment [1] was 16.3%; in experiment [2], -0.3%; in experiment [3], 1.7%; in experiment [4], 2.63%; in experiment [5], 10.8%; in experiment [6] it was 3.93%. Further, the inhibition in experiment [7] is 15.7%; in [8], -3.74%; in experiment [9], -0.83%; in [10], 1.79%.

On to `Fc1ccc(-c2ncn(CCCN3CCOCC3)c2-c2ccncc2)cc1`, for which the inhibition is 1.84% in experiment [1]; -0.04% in experiment [2]; 1.04% in experiment [3]; 1.9% in [4]; -0.36% in experiment [5]; -4.64% in experiment [6]. Further, the inhibition was -0.48% in experiment [7], -0.91% in experiment [8], 2.71% in experiment [9] and -2.06% in experiment [10].

With `N#Cc1ccc(Oc2nccc(-c3c(-c4ccc(F)cc4)ncn3C3CCNCC3)n2)cc1`, the inhibition in [1] was -3.22%; in experiment [2], 2.21%; in [3] it was 3.73%; in [4] it was 3.25%; in experiment [5], 4.26%; in experiment [6], 4.1%. Moreover, the inhibition in [7] was 4.81%; in [8], -1.09%; in experiment [9] it was 0.54%; in experiment [10], 0.79%.

As for `CN(C)c1ccc2c(c1)/C(=C/Nc1ccc(S(N)(=O)=O)cc1)C(=O)N2`, the inhibition in [1] was 14.8%; in experiment [2], 2.29%; in experiment [3] it was 33.2%; in [4], -8.96%; in experiment [5] it was 1.7%; in [6], 0.1%. The inhibition in experiment [7] was 2.14%; in [8] it was -1.88%; in [9], -0.24%; in [10], 2.3%.

Broadly, the inhibition is the change of the read-out against control, counted positive when it falls.
